Among the test systems are NCI-H23 lung; NCI-H226 lung; NCI-H322M lung; HOP-62 NSCLC; NCI-H460 lung; HOP-92 NSCLC; NCI-H522 lung; A549/ATCC NSCLC; 786-0 renal; COLO 205 colon.
Experiment in all cases: NCI-60 one-dose screen, 48 h (100 = growth as untreated, 0 = no growth, -100 = all killed)

The structures appear in SMILES notation. Several values for one entry are separate records, joined by “and”; a condition that tells them apart may be missing. Identical values can stand only once. The panel holds about 83,000 compounds, 20% with a hit somewhere; the sample as a whole holds those more often.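 Treatment: one concentration, 48 hours, 96-well format. Scoring: percent growth, with anything below 10 considered active.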 Activity calls are given as the source filed them.

As for `Cc1[nH]c(-c2nc3ccccc3[nH]2)c(C)c1C(=O)NC(C)C1CCCCC1` (configuration not stated), the growth is 87.1% (inactive) in the assay on NCI-H23 lung (10 µM); -84.8% (active) in the assay on NCI-H23 lung (100 µM); 81.1% (inactive) in the assay with NCI-H226 lung (10 µM); -53% (active) with NCI-H226 lung (100 µM); 89.1% (inactive) with NCI-H322M lung (10 µM); -96.3% (active) with NCI-H322M lung (100 µM). Besides, the growth was 95.5% (inactive) in the assay on HOP-62 NSCLC (10 µM); -54.4% (active) with HOP-62 NSCLC (100 µM); 98.1% (inactive) in the assay with NCI-H460 lung (10 µM); -72% (active) in the assay with NCI-H460 lung (100 µM); 78.7% (inactive) with HOP-92 NSCLC (10 µM); -50.9% (active) in the assay on HOP-92 NSCLC (100 µM). Also, the growth in the assay with NCI-H522 lung (10 µM) is 80.9% (inactive); with NCI-H522 lung (100 µM) it was -36.1% (active); with A549/ATCC NSCLC (10 µM) it was 90.5% (inactive); in the assay with A549/ATCC NSCLC (100 µM), -40.2% (active); in the assay on 786-0 renal (10 µM), 95.2% (inactive); in the assay on 786-0 renal (100 µM) it was -31.1% (active). The growth with COLO 205 colon (10 µM unless noted) was -60.3% [100 µM] (active).
Take `O[C@H](c1cc(C(F)(F)F)nc2c(C(F)(F)F)cccc12)[C@@H]1CCCCN1`: the growth with NCI-H23 lung (10 µM unless noted) was 79.2% (inactive) and 77.8% (inactive); in the assay with NCI-H226 lung (10 µM unless noted), 93.5% (inactive) and 58.9% (inactive); in the assay with NCI-H322M lung (10 µM unless noted) it was 68.6% (inactive) and 52% (inactive); with HOP-62 NSCLC (10 µM unless noted) it was 71.3% (inactive) and 74.6% (inactive); in the assay with NCI-H460 lung (10 µM unless noted), 27.7% (inactive) and 23.6% (inactive); with HOP-92 NSCLC (10 µM unless noted) it was 9.97% (active) and -8.33% (active). Further, the growth with NCI-H522 lung (10 µM unless noted) was 58.4% (inactive) and 22.8% (inactive); with A549/ATCC NSCLC (10 µM unless noted), 56.9% (inactive) and 67.1% (inactive); in the assay with 786-0 renal (10 µM unless noted) it was 42.4% (inactive) and 56.6% (inactive); with COLO 205 colon (10 µM unless noted), 62.3% (inactive) and 60.5% (inactive).
As for `c1ccc2cc(C[n+]3ccn(Cc4ccc5ccccc5n4)c3)ccc2c1`, the growth in the assay with NCI-H23 lung (10 µM unless noted) is -4.2% (active) and 29.2% (inactive); with NCI-H226 lung (10 µM unless noted), 19.6% (inactive) and 46.4% (inactive); in the assay on NCI-H322M lung (10 µM unless noted), 34.8% (inactive) and 75% (inactive); in the assay on HOP-62 NSCLC (10 µM unless noted), 1.85% (active) and 44.3% (inactive); in the assay on NCI-H460 lung (10 µM unless noted), 11.1% (inactive) and 35.8% (inactive); in the assay on HOP-92 NSCLC (10 µM unless noted) it was -20.1% (active) and -5.22% (active). Further, the growth in the assay with NCI-H522 lung (10 µM unless noted) was -27.4% (active) and 6.58% (active); with A549/ATCC NSCLC (10 µM unless noted) it was 37.3% (inactive) and 59.3% (inactive); with 786-0 renal (10 µM unless noted), 30.9% (inactive) and 76.1% (inactive); with COLO 205 colon (10 µM unless noted), -38.3% (active) and -35.3% (active).
In the case of `Oc1ccccc1C=NCC1CCC(CN=Cc2ccccc2O)CC1` (configuration not stated), the growth was 78.9% (inactive) with NCI-H23 lung (10 µM unless noted); 101% (inactive) in the assay with NCI-H226 lung (10 µM unless noted); 80.3% (inactive) in the assay on NCI-H322M lung (10 µM unless noted); 94.5% (inactive) with HOP-62 NSCLC (10 µM unless noted); 41.7% (inactive) in the assay on NCI-H460 lung (10 µM unless noted); 104% (inactive) with HOP-92 NSCLC (10 µM unless noted). The growth with NCI-H522 lung (10 µM unless noted) is 57.7% (inactive); with A549/ATCC NSCLC (10 µM unless noted), 92.2% (inactive); in the assay on 786-0 renal (10 µM unless noted), 108% (inactive); in the assay on COLO 205 colon (10 µM unless noted), 97.3% (inactive).
Regarding `COc1ccc2nc(Cl)cc(C)c2c1`, the growth was 101% (inactive) and 107% (inactive) with NCI-H23 lung (10 µM unless noted); 96.5% (inactive) and 104% (inactive) with NCI-H226 lung (10 µM unless noted); 91.3% (inactive) and 98.1% (inactive) in the assay with NCI-H322M lung (10 µM unless noted); 104% (inactive) and 65% (inactive) in the assay with HOP-62 NSCLC (10 µM unless noted); 100% (inactive) and 111% (inactive) with NCI-H460 lung (10 µM unless noted); 104% (inactive) and -11.5% (active) with HOP-92 NSCLC (10 µM unless noted). Besides, the growth was 97.5% (inactive) and 112% (inactive) with NCI-H522 lung (10 µM unless noted); 96.5% (inactive) and 109% (inactive) with A549/ATCC NSCLC (10 µM unless noted); 97.2% (inactive) and 79.2% (inactive) in the assay on 786-0 renal (10 µM unless noted); 104% (inactive) and 131% (inactive) in the assay on COLO 205 colon (10 µM unless noted).
In the case of `CCc1ccccc1-n1c(N)c(C#N)c(-c2ccc(OC)c(OC)c2)c(C#N)c1=O`, the growth with NCI-H23 lung (10 µM) is 105% (inactive); in the assay on NCI-H23 lung (100 µM), 29.3% (inactive); with NCI-H226 lung (10 µM), 109% (inactive); with NCI-H226 lung (100 µM) it was 8% (active); in the assay with NCI-H322M lung (10 µM), 108% (inactive); in the assay on NCI-H322M lung (100 µM), 39.5% (inactive). Moreover, the growth is 121% (inactive) in the assay with NCI-H460 lung (10 µM); 30.1% (inactive) in the assay on NCI-H460 lung (100 µM); 126% (inactive) with HOP-92 NSCLC (10 µM); -34.6% (active) in the assay with HOP-92 NSCLC (100 µM); 105% (inactive) in the assay with NCI-H522 lung (10 µM); -8.58% (active) with NCI-H522 lung (100 µM). Also, the growth in the assay with A549/ATCC NSCLC (10 µM) was 106% (inactive); with A549/ATCC NSCLC (100 µM), 79.9% (inactive); in the assay on 786-0 renal (10 µM), 107% (inactive); in the assay on 786-0 renal (100 µM) it was -9.15% (active); in the assay on COLO 205 colon (10 µM) it was 138% (inactive); with COLO 205 colon (100 µM) it was 115% (inactive).
On to `O=C(N/N=C/c1ccc2c(c1)OCO2)c1ccncc1`, for which the growth was 99% (inactive) and 101% (inactive) in the assay with NCI-H23 lung (10 µM unless noted); 108% (inactive) and 93.3% (inactive) in the assay on NCI-H226 lung (10 µM unless noted); 114% (inactive) and 94.6% (inactive) in the assay with NCI-H322M lung (10 µM unless noted); 99.5% (inactive) and 108% (inactive) in the assay on HOP-62 NSCLC (10 µM unless noted); 101% (inactive) and 111% (inactive) in the assay with NCI-H460 lung (10 µM unless noted); 106% (inactive) and 70.1% (inactive) in the assay on HOP-92 NSCLC (10 µM unless noted). For the same molecule, the growth in the assay on NCI-H522 lung (10 µM unless noted) was 77.8% (inactive) and 96.3% (inactive); with A549/ATCC NSCLC (10 µM unless noted), 108% (inactive) and 109% (inactive); in the assay on 786-0 renal (10 µM unless noted), 109% (inactive) and 101% (inactive); with COLO 205 colon (10 µM unless noted) it was 101% (inactive) and 110% (inactive).

(Values after PubChem BioAssay (NCI).)
